# Laboratory results published in PubChem BioAssay (EPA / NIEHS).
# Calls of active or inactive are those of the source. How the source made its calls: active means hit-call score of the fitted dose curve at least 0.9, where 1 is the maximum; inactive means score below 0.9.
# Assay: ATG_Oct_MLP_CIS: Attagene CIS-FACTORIAL HepG2 Assay for human Octamer-Binding Transcription Factor (Oct) (AID 2282993)
# Settings: HepG2 Attagene cis-factorial Oct reporter, mRNA; actives raise or lower the signal
# Method: ATG_CIS is a cell-based, multiplexed-readout assay that uses HepG2, a human liver cell line, with measurements taken at 24 hours after chemical dosing in a 24-well plate.ATG_Oct_MLP_CIS is one of 52 assay component(s) measured or calculated from the ATG_CIS assay. It is designed to make measurements of mRNA induction, a form of inducible reporter, as detected with fluorescence intensity signals by Reverse transcription polymerase chain reaction (RT-PCR) and Capillary electrophoresis technology.Data from the assay component ATG_Oct_MLP_CIS was analyzed into 1 assay endpoint. This assay endpoint, ATG_Oct_MLP_CIS, was analyzed with bidirectional fitting relative to DMSO as the negative control and baseline of activity. Using a type of inducible reporter, measures of mRNA for gain or loss-of-signal activity can be used to understand the reporter gene at the transcription factor-level as they relate to the gene POU2F1. Furthermore, this assay endpoint can be referred to as a primary readout, because this assay has produced multiple assay endpoints where this one serves a reporter gene function. To generalize the intended target to other relatable targets, this assay endpoint is annotated to the dna binding intended target family, where the subfamily is POU domain protein.
# Human liver HepG2 cells are transiently transfected with multiple reporter transcription units (MRTUs) in 6-well plates using FuGene 6 reagent (Roche; 3 ml FuGene/1 mg DNA). The MRTU constructs are regulated by a cis-regulating element (promoter). […] A major difference between the CIS and TRANS system is that in CIS activities of endogenous TFs are measured, whereas the TRANS assay evaluates changes in activities of exogenous, chimeric NR-Gal4 proteins. […] At the end of 24 hour incubation, total RNA was isolated using TriZol reagent (Invitrogen). The isolated RNA is then reverse-transcribed using oligo(dT) primer and Mo-MLV reverse transcriptase (Invitrogen) with DNAse I (Ambion) treatment for 30 min. The one-tenth of the produced cDNA was amplified by PCR using Taq DNA polymerase (Invitrogen) and two reporter sequence-specific primers. The PCR products were fluorescently labeled by primer extension with 6-arboxyfluorescein (6-FAM) 5'-labeled reporter sequence-specific primer (2 min at 95 C, 20 s at 68 C and 10 min at 72 C) and these products were digested with 5U of HpaI (New England Biolabs) for 2h at 37 C. The fragments were purified using Qiaquick PCR columns (Qiagen), analyzed on an ABI 3130xL genetic analyzer (Applied Biosystems) with peak positions identified by using a set of X-rhodamine (ROX)-labeled MapMarker1000 molecular weight standards (BioVentures). The raw capillary electrophoresis data was processed using Attagraph software (Attagene).
Compound,outcome,AC50
O=C1C(N(CO)C(=O)NCO)N(CO)C(=O)N1CO (stereo not given),inactive,
CC(=O)CC(N)=O,inactive,
Cc1ccc(C(C)(C)C)cc1,inactive,
CCCOC(=O)CCCCC(=O)OCCC,inactive,
CCCCCCC1(C)CCC(=O)O1 (stereo not given),inactive,
CC(C)c1ccc(C=O)cc1,inactive,
CC(C)CC(O)Cc1ccccc1 (stereo not given),inactive,
C=C(C)[C@H]1CC=C(C)CC1,inactive,
CN1C(=O)N(C)C(O)C1O (stereo not given),inactive,
Cc1cc(C)c(C)cc1C,inactive,
O=C(O)Cc1c(Cl)ccc(Cl)c1Cl,inactive,
O=C(O)c1ccccc1Nc1cccc(C(F)(F)F)c1,inactive,
CCCCC/C=C\C/C=C\CCCCCCCC(=O)OC,inactive,
O=C(OCC1CCC2OC2C1)C1CCC2OC2C1 (stereo not given),inactive,
COCc1c(C(C)C)nc(C(C)C)c(/C=C/[C@@H](O)C[C@@H](O)CC(=O)O)c1-c1ccc(F)cc1,inactive,
[Cl][In]([Cl])[Cl],inactive,
CCc1c(C(=O)O)c(=O)cnn1-c1ccc(Cl)cc1,inactive,
CCCCC/C=C\CCC=O,inactive,
C=C1[C@H]2CC[C@@H]3[C@H]2C(C)(C)CCC[C@]13C,inactive,
CCOC(=O)CC,inactive,

Compound,outcome,AC50
C=C(C)CCO,inactive,
CCCCCc1ccc(Cl)cc1,inactive,
CC(C)(C)C(=O)C=Cc1ccc(Cl)cc1,,26.3 µM (active)
ON(Cc1ccccc1)Cc1ccccc1,inactive,
CC(C)c1ccc2cc(C(C)C)ccc2c1,inactive,
CC(=O)Oc1ccc(C)cc1,inactive,
CO[Si](CCC1CCC2OC2C1)(OC)OC (stereo not given),inactive,
C=CC(C)(CCC=C(C)C)OC(=O)C(C)C (stereo not given),inactive,
CC(C)=CC1CC(C)CCO1 (stereo not given),inactive,
N#[N+]c1ccc2c(S(=O)(=O)[O-])cccc2c1O,inactive,
COC(=O)/C=C\C(=O)O,inactive,
CC(=O)OC1C2(C)CCC(C2)C1(C)C (stereo not given),inactive,
COC=O,inactive,
O=c1[nH]c(=O)c2[nH]c(=O)[nH]c2[nH]1,inactive,
O=c1cc(-c2ccccc2)oc2ccccc12,,52.4 µM (active)
NCCCN1CCN(CCCN)CC1,inactive,
Cc1ccc(N/N=c2\c(=O)cc/c(=N/Nc3ccc(S(=O)(=O)O)cc3)c2=O)c(C)c1,inactive,
CC[C@H]1OC(=O)[C@H](C)[C@@H](O[C@H]2C[C@@](C)(OC)[C@@H](O)[C@H](C)O2)[C@H](C)[C@@H](O[C@@H]2O[C@H](C)C[C@H](N(C)C)[C@H]2O)[C@](C)(O)C[C@@H](C)C(=NOCOCCOC)[C@H](C)[C@@H](O)[C@]1(C)O,inactive,
CC(C)c1ccc(C#N)cc1,inactive,
NC(=O)OCC(COC(N)=O)c1ccccc1,inactive,
